Screening data: PubChem BioAssay, National Center for Advancing Translational Sciences (NCATS)
LDHA inh = qHTS assay for inhibitors of human lactate dehydrogenase; L-lactate dehydrogenase A chain (Homo sapiens), P00338; purified LDHA, NADH/diaphorase-resazurin fluorescence; hits give low values; activity change, % (values are at about 110 or 230 µM); 0.15% of 480,000 active; AID 1347041, 2019; in the data active means activity change below about -30%; inconclusive means mostly about -25% to -30%
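LDH5 2 nM; NADH 0.06 mM, pyruvate 0.2 mM; 200 mM Tris pH 7.4, EDTA, Tween-20; 5 min RT. Detection: diaphorase 0.133 mg/mL + resazurin 37 µM, fluorescence ex540/em590 at 0 and 20 min; normalized to enzyme-free and DMSO wells.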
IDH1 R132H inh = qHTS for Inhibitors of mutant isocitrate dehydrogenase 1 (IDH1): qHTS. Isocitrate dehydrogenase [NADP] cytoplasmic (Homo sapiens), O75874. IDH1-R132H enzyme, NADPH consumption, diaphorase/resazurin fluorescence. Potency, µM (series often up to 76.6 µM), actives largely listed as inhibitors. 0.093% of 390,000 active; further: nearly all actives have a fitted effect of over 65% in size
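IDH1-R132H (0.5 ug/mL) preincubated 30 min with compound, then NADPH (0.016 mM) and alpha-KG (2 mM) added; 80 min at RT, pH 7.5. Remaining NADPH coupled via diaphorase/resazurin to fluorescence (540/590 nm); concentration-response curves normalized to no-enzyme control.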
RGS4 inhibitor = Inhibitors of Regulator of G Protein Signaling (RGS) 4: qHTS; Regulator of G-protein signaling 4 (Homo sapiens), P49798; Transcreener GDP fluorescence polarization, RGS4-accelerated GTP hydrolysis; Potency, µM (highest dose often 114 µM), hits mostly inhibitors; 0.039% of 390,000 active; AID 504845, 2011; further: nearly all actives have a fitted effect of over 75% in size
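MLSMR compounds (23 nl, pin-transferred) preincubated 10 min at room temperature with a 500nM (2x) first reagent, then RGS4 at 900nM (2x) plus Transcreener GDP mix added; fluorescence polarization (620/688 nm) read before and after 90 min at 30 °C.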
ClpP mod = qHTS Assay for Activators of ClpP; 1.9% of 340,000 active; ATP-dependent Clp protease proteolytic subunit (Bacillus subtilis (strain 168)), P80244; purified B. subtilis ClpP, FRET peptide cleavage, 20 min; Potency, µM (series often up to 57.5 µM); active means well fitted falling curve with a large enough effect; inconclusive means small, poorly fitted or top-dose-only effect; inactive means no such curve, though single readings can be large or run the other way; further: the source files actives as falling curves though it sought activators and does not explain the sign; nearly all actives have a fitted effect of over 65% in size
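Buffer: 100 mM Tris/HCl pH8, 100 mM KCl, 0.05% low protease BSA, 2.5% glycerol, 0.01% Tween-20. ClpP 10 microg/mL final; 20 min RT; delta FRET normalized to ADEP and DMSO controls.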
Mito fusion yeast = qHTS Assay for Small Molecule Inhibitors of Mitochondrial Division or Activators of Mitochondrial Fusion | S. cerevisiae fusion-defective mutant growth rescue, CellTiterGlo 48 h | Potency, µM (highest dose often 46.1 µM), most hits filed as activators | 0.23% of 320,000 active | AID 485298, 2010; further: nearly all actives have a fitted effect of over 45% in size
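Growth-rescue viability read-out: after 48 h at the non-permissive 37C in glycerol/ethanol YPEG, yeast mitochondrial fusion mutants are measured by CellTiterGlo luminescence; compounds (23 nl pinned per well) restoring growth score as division inhibitors or fusion activators.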
S-ASM inh = Inhibitors of Secretory Acid Sphingomyelinase (S-ASM): qHTS. Sphingomyelin phosphodiesterase (Homo sapiens), P17405. placental ASM, HMU-PC fluorogenic substrate, 60 min. Potency, µM (series often up to 57.5 µM), hits mostly inhibitors. 0.006% of 340,000 active. AID 504937, 2011
Target sequence (P17405 47-631 limits assumed): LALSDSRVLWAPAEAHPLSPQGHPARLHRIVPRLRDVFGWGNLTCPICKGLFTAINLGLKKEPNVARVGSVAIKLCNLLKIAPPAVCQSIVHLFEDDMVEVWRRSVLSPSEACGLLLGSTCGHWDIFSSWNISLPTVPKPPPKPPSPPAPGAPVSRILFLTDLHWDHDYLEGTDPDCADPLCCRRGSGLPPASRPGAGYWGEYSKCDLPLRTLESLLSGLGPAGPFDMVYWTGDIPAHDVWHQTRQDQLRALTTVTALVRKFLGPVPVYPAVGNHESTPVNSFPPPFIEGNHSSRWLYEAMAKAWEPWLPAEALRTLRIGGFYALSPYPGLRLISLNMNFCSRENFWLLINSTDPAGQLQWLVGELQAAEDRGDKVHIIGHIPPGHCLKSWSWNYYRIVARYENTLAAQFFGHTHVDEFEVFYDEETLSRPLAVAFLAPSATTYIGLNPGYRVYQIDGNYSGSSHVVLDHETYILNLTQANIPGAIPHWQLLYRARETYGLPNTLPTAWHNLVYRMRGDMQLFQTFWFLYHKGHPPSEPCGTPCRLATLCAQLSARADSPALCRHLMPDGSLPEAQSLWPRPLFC
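HMU-PC0 cleavage (9 uM final) by human placental ASM, 60 min at 37 °C following 10 min compound exposure at RT; stopped at pH 10, fluorescence Ex 386/Em 447 nm.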
Of the large screens only hits and unclear results are named; the others gave an inactive call. This excerpt belongs to a sample that is enriched for hits. Unless noted, the call rests on the fitted dose curve; in most records, active means well fitted curve in the direction sought with a large enough effect; inconclusive means small, poorly fitted or top-dose-only effect, or another doubt; inactive means no such curve, though single readings can be large; an effect the other way counts as inactive or inconclusive.

CCN(C(=O)CSc1nc2cc(C(=O)OC)ccc2c(=O)n1Cc1ccco1)c1cccc(C)c1	ClpP mod 31.6µM
Cc1ccc2oc(=O)c(S(=O)(=O)c3ccc(F)cc3)cc2c1	none (no result: Mito fusion yeast, S-ASM inh)
COc1cc2c(cc1OC)CN(C(=O)CSc1ccccc1C)CC2	ClpP mod 22.4µM (no result: Mito fusion yeast)
CCOC(=O)c1nnn(CC(=O)N2N=C(c3cccc4ccccc34)CC2c2ccccc2)c1C(=O)OCC (stereo not given)	ClpP mod 11µM
CC(C)c1noc(CSc2nc(C3CC3)nc3ccccc23)n1	none (no result: IDH1 R132H inh, RGS4 inhibitor, ClpP mod, Mito fusion yeast, S-ASM inh)
Cc1cc(=O)oc2n[nH]c(-c3ccccc3)c12	ClpP mod 25µM
CC(=O)Nc1nc2n(n1)C(c1ccc(F)cc1)C=C(c1ccccc1)N2 (stereo not given)	ClpP mod inconclusive
CCCCCCNc1cc2n(c(=O)n1)CCc1cc(OC)c(OC)cc1-2	ClpP mod 16µM
CCc1ccc(NC(=O)CSC2=C(C#N)C(c3ccco3)C3=C(CCCC3=O)N2)cc1 (stereo not given)	RGS4 inhibitor inconclusive
N#Cc1nc(COc2ccc3c(c2)OCO3)oc1N1CCC(C(N)=O)CC1	none (no result: IDH1 R132H inh, RGS4 inhibitor, ClpP mod, Mito fusion yeast, S-ASM inh)
COc1ccc(CCNC(=O)c2ccc(Cn3c(SCc4ccccc4)nc4cccnc43)cc2)cc1	ClpP mod 32µM (no result: Mito fusion yeast, S-ASM inh)
O=C(Cc1ccccc1)Nc1ccc(Br)c(Cl)c1	Mito fusion yeast 14µM
CCc1c(C)sc(NC(=O)c2ccc(C(C)(C)C)cc2)c1C#N	none (no result: IDH1 R132H inh, RGS4 inhibitor, ClpP mod, Mito fusion yeast, S-ASM inh)
CN(C)c1ccc(N=Cc2nc(-c3ccccc3)oc2O)cc1	ClpP mod 22µM
CCCc1cc(=O)oc2cc(OCC(=O)Nc3ccc(S(N)(=O)=O)cc3)ccc12	LDHA inh -37, RGS4 inhibitor inconclusive
CSc1nc2c(c(=O)[nH]1)C(c1cccs1)C1=C(CCCC1=O)N2 (stereo not given)	ClpP mod 22.4µM
O=C(CN1C(=O)c2ccccc2C1=O)N1CCCCC1	none
Cc1ccc(C)c2c1c1ccccc1n2C	none (no result: ClpP mod)
COc1ccc(CNC(=O)c2cc3c(=O)n(Cc4ccc(OC)cc4)ccc3nc2C)cc1	none (no result: Mito fusion yeast, S-ASM inh)
COc1ccc(-c2cc3ccccc3n2CC(O)CNC(CO)(CO)CO)cc1 (stereo not given)	ClpP mod 35µM
CS(=O)(=O)Nc1ccccc1C(=O)Nc1cccc(Cl)c1	none
COc1cccc(Cn2cccc(NC(=O)NC3CCCCC3)c2=O)c1	ClpP mod 28.2µM
Cc1ccc2c(c1)c1c(n2C)-c2[nH]ncc2CC1	ClpP mod 13µM
O=S(=O)(c1ccc(-c2csc(NCCc3ccccc3)n2)cc1)N1CCOCC1	none (no result: IDH1 R132H inh, RGS4 inhibitor, ClpP mod, Mito fusion yeast, S-ASM inh)
O=[N+]([O-])c1ccn(-c2nc(-c3cccs3)cc(C(F)(F)F)n2)n1	none
CC1=CC(c2ccc(Cl)cc2)n2nc(NC(=O)c3ccccc3)nc2N1 (stereo not given)	ClpP mod inconclusive
Cc1cc(C)c(C(=O)NC2CC2)c(C)c1	none (no result: IDH1 R132H inh, RGS4 inhibitor, ClpP mod, Mito fusion yeast, S-ASM inh)
O=C1NC2=C(CCc3ccccc32)C(c2ccc(Br)cc2)N1 (stereo not given)	ClpP mod 28µM
CCN(CC(=O)Nc1ccc(NC(C)=O)cc1)CC(=O)Nc1cccc(Cl)c1	none (no result: ClpP mod)
Cc1ccc(CSc2nc3nccnc3c(=O)n2Cc2ccc3c(c2)OCO3)cc1	none (no result: IDH1 R132H inh, RGS4 inhibitor, ClpP mod, Mito fusion yeast, S-ASM inh)
